Measurements reported in PubChem BioAssay (NCI).
Compounds without any hit were thinned out: in the full panel of roughly 83,000, 20% have a hit.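 Interpretation: 100, growth as untreated; towards 0, rising growth inhibition; 0, no net growth; 0 to -100, cell death. Compounds scoring below 10 were considered active.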 Unmarked numbers belong to inactive results. Activity calls are given as the source filed them.

Columns and labels:
Test in all cases: NCI-60 one-dose screen, 48 h (100 = growth as untreated, 0 = no growth, -100 = all killed)
Conditions in all cases: 10 µM unless noted
[1] = tested on: NCI-H23 lung
[2] = tested on: NCI-H226 lung
[3] = tested on: NCI-H322M lung
[4] = tested on: HOP-62 NSCLC
[5] = tested on: NCI-H460 lung
[6] = tested on: HOP-92 NSCLC
[7] = tested on: NCI-H522 lung
[8] = tested on: A549/ATCC NSCLC
[9] = tested on: 786-0 renal
[10] = tested on: COLO 205 colon

SMILES	growth [1]	growth [2]	growth [3]	growth [4]	growth [5]	growth [6]	growth [7]	growth [8]	growth [9]	growth [10]
Cc1nn(-c2ccccc2)c(-n2ccnc2)c1/C=N/Nc1nc(-c2ccc(Cl)c(Cl)c2)cs1	12.5%	51.9%	76%	10.8%	3.5% (active)	-22.9% (active)	31.5%	-8.24% (active)	20.7%	
COc1ccc(-c2nc(NN)c3c(C)nn(-c4ccc(F)cc4)c3n2)cc1	66.9%	80%	74.6%	50.6%	18.8%	52.7%	22.6%	38.1%	38.6%	
Cc1ccc(S(=O)(=O)Oc2ccc(NC(=O)c3ccc(Cl)cc3)cc2)cc1	102%	109%	91%	91.1%	103%	102%	83.8%	95%	91.1%	
O=C(N/N=C/[C@H](O)[C@H](O)[C@H](O)CO)c1ccc(NC(=O)c2cccnc2)cc1	101%	105%	105%	97.5%	104%	103%	92.7%	99.8%	105%	
Cc1cc2[nH]c(=O)c3c4ncccc4cn3c2cc1C	70%	51.8%	29.9%	59%	-33.9% (active)	83.3%	-23.7% (active)	49.8%	7.03% (active)	
CNC(=O)c1cc(-n2ccc3cc(NC(=O)c4ccc(N5CCOCC5)c(C(F)(F)F)c4)ccc32)ccn1	64%	51.7%	91.5%	62%	68.4%	60.5%	52%	46.3%	47.8%	
NCCCNc1nc2ccc(Cl)cc2c2c(=O)c3cc(F)ccc3sc12	82.9%	91.9%	74.9%	81.9%	-68.8% (active)	30.3%	62.4%	58.2%	72.7%	
OC(c1ccccc1)C(NC(Cc1ccccc1)c1ccccc1)c1ccccc1 (centres undefined)	81.8%	82.1%	93.2%	88%	91.7%	65.3%	67.1%	73.3%	81.4%	101%
C#C[C@]1(O)CC[C@H]2[C@@H]3CC=C4c5sc(Nc6ccccc6)nc5CC[C@]4(C)[C@H]3CC[C@@]21C	39.1%	62.7%	48%	35.5%	20.5%	53.4%	43.3%	52.9%	-36.5% (active)	
COc1ccc(C2NC(=O)C(C#N)c3c2sc2c(F)cccc32)c(OC)c1 (centres undefined)	64.8%	62.2%	90.4%	57.4%	31.8%	42.2%	7.97% (active)	58.5%	68.5%	
O=C(CSc1nccc(Nc2ccc(S(=O)(=O)Nc3nccs3)cc2)n1)c1ccc(C(F)(F)F)cc1	88.1%	89.2%	106%	113%	107%	90.8%	84.4%	99.6%	99.7%	
CC(C)OC(=O)Nc1ccc(-c2nc(-c3cccc(OCCN4CCOCC4)c3)c(-c3ccnc(Br)c3)[nH]2)cc1	33%	55.3%	46.5%	28.4%	30%	29.8%	49.9%	40%	-33% (active)	
COc1c(B(O)O)cc(C)cc1-c1nc2ccc3[nH]ncc3c2c2c1CCCC2	70.9%	73.7%	106%	43%	31.4%	53.8%	37.3%	52.7%	48.3%	
N#Cc1c(-c2ccc(Cl)cc2)nc(NCCO)[nH]c1=O	94.3%	101%	94.4%	88.6%	114%	92.3%	95.9%	93.9%	101%	
Oc1ccc(Cl)cc1Cc1cc(Cl)cc(Cl)c1O	9.44% (active)	90.1%	29.9%	22.9%	20.9%	-24.9% (active)	38.9%	46.8%	59.5%	
CCCCOc1ccc(/C=N/NC(N)=S)cc1	87.6%	68.9%	94.9%	116%	96.5%	68.2%	8.46% (active)	91.4%	68.3%	
CCCCCCNC(=O)Oc1ccc(/C(=C(\C)c2ccc(OC)cc2)c2ccc(OCCN3CCCCC3)cc2)cc1	64.6%	95.6%	90.3%	72%	52.7%	67.6%	72.7%	61.7%	41.7%	
O=C1CCC(C(=O)NCCNCCNC(=O)C2CCC(=O)N2)N1 (centres undefined)	106%	97.7%	104%	93.7%	102%	80.6%	72.5%	88.4%	101%	
COc1ccc(C2=Nn3c(nnc3-c3cc(Cl)cc(Cl)c3Cl)SC2)cc1	3.14% (active)	64.8%	36.4%	-2.41% (active)	-18.9% (active)	22.3%	-17.8% (active)	21.9%	6.36% (active)	
O=C(Nc1ccc(OS(=O)(=O)c2ccc(F)cc2)cc1)c1ccc(Cl)cc1	94%	99.5%	92.6%	101%	101%	101%	83.6%	94.1%	104%	
c1ccc(CO[C@H]2CO[C@H]3[C@@H]2OC[C@@H]3Oc2ccc(Nc3ncnc4ccsc34)cc2)cc1	62.6%	80.3%	93.1%	86.5%	84.5%	65%	70.4%	81.7%	87.2%	
Cc1nn(-c2ccccc2)c2c1N=c1s/c(=C\c3ccc(C(F)(F)F)cc3)c(=O)n1CN2	51.1%	61%	75.7%	87.7%	53.8%	56.4%	40.5%	5.73% (active)	73.2%	
Cc1[nH]c(C(=O)Nc2ccc(C(=O)N3CCNCC3)cc2OC(C)C)c(Cl)c1Cl	90.7%	97.2%	86.1%	88.7%	2.04% (active)	43.5%	94%	70.2%	77.6%	
O=c1c2cc(F)ccc2sc2c(N3CCCCC3)nc3ccccc3c12	95.8%	86%	90.1%	99.3%	109%	84.2%	98.5%	96.2%	95.8%	
COc1ccc(/C=C/c2c(C(=O)/C=C/c3ccc(Cl)cc3)c(C)nc3ccccc23)cc1	35.8%	12.4%	68.6%	22.7%	0.257% (active)	70.2%	23.6%	84.1%	14.3%	
CC1=C([Se]CC(OC(=O)[C@@H](CSSC(C)(C)C)NC(=O)OC(C)(C)C)C(=O)NC(C)(C)C)C(=O)c2ccccc2C1=O (some centres undefined)	-63.7% (active)	-56.8% (active)	-73.6% (active)	-51% (active)	-52.1% (active)	-72.2% (active)	7.01% (active)	1.99% (active)	-93.8% (active)	-84.7% (active)
COc1ccc(N2C(=O)C(Oc3ccccc3)C2c2ccc(C)cc2)cc1 (centres undefined)	91%	114%	103%	104%	103%	66.8%	94.2%	90.5%	98.5%	107%
CC(=O)c1ccc(Nc2nc(C(C)=O)c(C)s2)cc1	96%	66.2%	82%	95.4%	97.8%	102%	87.9%	95.5%	95.8%	
O=C(Nc1ccc(-c2nc(-c3cccc(OCCN4CCOCC4)c3)c(-c3ccnc(Br)c3)[nH]2)cc1)c1ccccc1	13.3%	52.8%	47.4%	-1.45% (active)	7.26% (active)	23.2%	40.7%	21.9%	-39.4% (active)	
